Rango-impB inh = qHTS Assay for Inhibitors of Rango (Ran-regulated importin-beta cargo) - Importin beta complex formation; Rango CFP/YFP FRET sensor + importin beta, 45 min; Potency, µM (highest dose often 92.2 µM), for inactives: at the highest dose inhibition of complex formation; Importin subunit beta-1 (Homo sapiens), Q14974; 340,000 tested, 0.031% active; calls by dose curve;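 note: 0% = DMSO wells and 100% = buffer wells lacking importin beta; nearly all actives have a fitted effect of over 15% in size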
Target sequence (Q14974 whole entry, looked up): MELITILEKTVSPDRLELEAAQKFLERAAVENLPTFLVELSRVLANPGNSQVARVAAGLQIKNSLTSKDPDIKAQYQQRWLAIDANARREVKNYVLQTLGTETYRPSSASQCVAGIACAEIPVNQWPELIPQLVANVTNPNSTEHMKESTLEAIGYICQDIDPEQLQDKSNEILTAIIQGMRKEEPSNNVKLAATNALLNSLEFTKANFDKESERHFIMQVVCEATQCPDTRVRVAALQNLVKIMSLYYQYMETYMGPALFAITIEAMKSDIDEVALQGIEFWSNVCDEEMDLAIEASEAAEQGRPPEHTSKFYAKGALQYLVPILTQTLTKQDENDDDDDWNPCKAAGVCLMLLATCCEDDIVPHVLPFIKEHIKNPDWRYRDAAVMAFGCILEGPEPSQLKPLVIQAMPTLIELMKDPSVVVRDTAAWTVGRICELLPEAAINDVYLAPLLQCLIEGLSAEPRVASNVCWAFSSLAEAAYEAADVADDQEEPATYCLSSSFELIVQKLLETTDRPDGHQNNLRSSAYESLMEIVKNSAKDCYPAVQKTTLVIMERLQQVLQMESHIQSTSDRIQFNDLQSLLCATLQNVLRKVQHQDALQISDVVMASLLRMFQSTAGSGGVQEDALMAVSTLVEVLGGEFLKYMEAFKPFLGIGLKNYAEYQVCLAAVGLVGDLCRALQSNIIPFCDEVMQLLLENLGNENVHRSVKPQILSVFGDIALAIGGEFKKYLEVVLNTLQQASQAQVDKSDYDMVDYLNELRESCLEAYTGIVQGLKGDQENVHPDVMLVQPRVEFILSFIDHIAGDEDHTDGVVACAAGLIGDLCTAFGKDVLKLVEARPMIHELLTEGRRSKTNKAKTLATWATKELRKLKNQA
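FRET biosensor (snurportin 1 IBB flanked by EYFP and cerulean), 50 nM, with compound 5 min, then 0.125 microM importin beta in PBS, 1 mM DTT, 0.02% Tween-20, 0.1% BSA. CFP/YFP ratio read after 45 min at room temperature; pre-read flags interference.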
A549 viability = Nrf2 qHTS screen for inhibitors: counterscreen for cytotoxicity. A549 ARE-Fluc cells, CellTiter-Fluor viability, 18-24 h. 390,000 tested, 0.16% active. Potency, µM (top dose mostly 46 µM), inactives show at the top dose activity change, negative = cytotoxicity, usual class: inhibitors; note: % is set by controls: 0 for no effect and ±100 for the full control effect
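A549 ARE_Fluc cells in 5% FBS OPTI-MEM were exposed to compounds in concentration-response for 18-24 h at 37 deg C. Viability was read by CellTiter-Fluor fluorescence (Ex 405/Em 525) after 30 min, before the luciferase read.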
Nrf2 block = Nrf2 qHTS screen for inhibitors; 360,000 tested, 2.1% active; A549 ARE-Fluc reporter, luciferase luminescence, 18-24 h; AID 504444, 2011; Potency, µM (series often up to 46 µM), for inactives: top-dose activity change, negative = inhibition, most hits filed as inhibitors; note: % is set by controls: 0 for no effect and ±100 for the full control effect; nearly all actives have a fitted effect of over 60% in size
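Concentration-response testing used A549 ARE_Fluc cells at 5000 cells/well. Following an 18-24 h compound incubation, viability was read by fluorescence (Ex 405/Em 525) and luciferase output by luminescence.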
Rango release inh = qHTS Assay for Inhibitors of RanGTP induced Rango (Ran-regulated importin-beta cargo) - Importin beta complex dissociation. AID 540253, 2011. Snurportin-1 (Homo sapiens) + GTP-binding nuclear protein Ran (Homo sapiens) + Importin …. 340,000 tested, 0.071% active. Biochemical FRET Rango-importin beta, RanGTP-induced dissociation. Potency, µM (series often up to 46.1 µM), without a hit: at the top dose activity change, negative = inhibition; calls by dose curve; note: % of control where 0% means no effect; nearly all actives have a fitted effect of over 45% in size
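Quantitative HTS using a FRET biosensor: 0.1 uM Rango, 0.25 uM importin beta, 0.6 uM Ran, 2 mM GTP, 0.2 uM RCC1 final, PBS with DTT, Tween-20 and BSA. Post-read taken 45 min after Ran addition.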
Nrf2 activator = qHTS of Nrf2 Activators | AREc32 ARE-luciferase reporter (MCF7-derived line), luminescence, 24 h | Potency, µM (doses to about 46.1 µM), for inactives: at the top dose activation, most hits filed as activators | 410,000 tested, 0.31% active; note: % of control where 0% means no effect; nearly all actives have a fitted effect of over 65% in size
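AREc32_Fluc, 1000 cells/well, OPTI-MEM + 5% FBS, o/n 37 deg C 5% CO2; 23 nL cpd by pin tool, 24 hr; Steady-Glo 30 min RT, luminescence.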
Active calls of the source: *; ? = inconclusive; · = not tested or not shown. Hits are enriched below; roughly 2.3% of the tested compounds scored in any of these assays. Unless noted, calls come from the whole dose curve; as a rule, active = well fitted curve in the direction sought with a large enough effect; inconclusive = small, poorly fitted or top-dose-only effect, or another doubt; inactive = no such curve, though single readings can be large; an effect the other way counts as inactive or inconclusive. Potency is the fitted concentration of half-maximal effect.

SMILES	Rango-impB inh	A549 viability	Nrf2 block	Rango release inh	Nrf2 activator
CCCn1cc(S(=O)(=O)c2ccc(C)c(C)c2)c(=O)c2cc(F)c(N3CCCCC3)cc21	·	0.9%	-20.8%	·	-0.4%
COc1cc(-c2ccc3ncnc(NCC4CCCO4)c3c2)cc(OC)c1OC (centres undefined)	·	-1.2%	?	·	·
CCCCN(CCCC)S(=O)(=O)c1ccc(NC(=O)Cc2cccs2)cc1	-1.2%	?	?	-9.6%	-0.6%
Oc1c(N=NC(=S)Nc2ccccc2F)c2ccccc2n1Cc1cccc(Cl)c1	-0.8%	?	?	9.8%	0.2%
CC(C)CC(O)C(=O)Nc1cc(C(F)(F)F)ccc1Cl (centres undefined)	·	-6.1%	-5.7%	·	·
CCOc1cc(C(=S)N2CCOCC2)ccc1OS(=O)(=O)c1ccc(NC(C)=O)cc1	5.9%	-15.5%	9.2µM*	-6.4%	0.8%
O=C(NCCC1=CCCCC1)c1ccc2c(c1)ncn2-c1cccc(Cl)c1	·	8.9%	·	·	0.3%
O=C(C=Cc1cccs1)c1ccc(Cl)s1	2.2%	-2.6%	5.5%	-13.5%	22.4µM*
CC(C)OCc1cc(CN2CCN(c3cccc(C(F)(F)F)c3)CC2)c(O)c2ncccc12	·	-25.1%	16.4µM*	·	0.6%
CS(=O)(=O)NCCSc1cc(C(F)(F)F)nc2ccccc12	0.1%	1.8%	-26.0%	4.8%	0.0%
O=C(/C=C/Nc1ccccc1C(F)(F)F)c1ccco1	?	-1.4%	?	?	1.78µM*
Cc1ccc2cc(C#N)c(NCCNC(=S)NCCCN(C)C)nc2c1C	?	5.3%	10.8%	?	-0.3%
COc1cccc(-c2nnc(NC(=O)c3ccc(S(=O)(=O)N4CCOCC4)cc3)o2)c1	0.0%	-23.0%	11.6µM*	5.5%	-0.7%
Cc1ccc(C)c2sc(NC(=O)C3CC3)nc12	-1.7%	-1.6%	-16.1%	3.0%	11.2µM*
Cc1cccc(NS(=O)(=O)c2cc(C(=O)N3CCc4ccccc4C3)ccc2Cl)c1C	-1.3%	?	?	11.5%	2.8%
CCN1CCN(CCCNC(=O)c2cc3c(s2)-c2c(C)cccc2OC3)CC1	·	4.0%	-11.1%	·	16.5%
O=C(c1ccc(Cl)cc1)N1CCN(c2ccnc3cc(Cl)ccc23)CC1	0.5%	?	20.6µM*	2.8%	2.5%
c1ccc(C[n+]2cccc(-c3ccccc3)c2)cc1	3.0%	0.9%	18.4µM*	7.7%	0.4%
Cc1cccc(SC2CCN(C(=O)C3CCC(=O)N(C4CC4)C3)CC2)c1 (centres undefined)	-0.4%	1.1%	?	11.9%	0.2%
COc1ccc(-c2csc(NC(=O)Cc3cc(OC)c(OC)c(OC)c3)n2)cc1OC	4.1%	?	20.6µM*	-16.5%	3.6%
N/C(=N\OC(=O)c1cccc(F)c1)c1ccccc1	0.3%	3.0%	?	-5.7%	11.2µM*
CCn1c(=O)cc(OCC(=O)N2CCN(c3cccc(Cl)c3)CC2)c2ccccc21	·	11.1%	6.8%	·	3.5%
Cc1cccc(Cn2c(O)c(N=NC(=S)Nc3ccccc3F)c3ccccc32)c1	2.0%	?	5.8µM*	4.2%	6.9%
CCOC(=O)c1ccc(Nc2nc3ccccc3nc2NS(=O)(=O)c2ccc(Cl)cc2)cc1	·	1.7%	5.2%	·	-2.0%
COCC1CCCN(C(=O)c2cc(COc3ccc4ncccc4c3)on2)C1 (centres undefined)	-2.7%	-18.0%	8.2µM*	7.3%	-0.3%
SMILES	Rango-impB inh	A549 viability	Nrf2 block	Rango release inh	Nrf2 activator
COc1cccc(C2N=C(c3ccccc3C)NO2)c1OC (centres undefined)	0.1%	1.0%	19.7%	12.6%	3.5%
Cc1ccc(C(c2nnnn2C2CCCCC2)N(C)C2CCCCC2)cc1 (centres undefined)	0.3%	0.7%	25.9µM*	2.7%	0.1%
CCC(=O)Nc1cccc(-c2cc3ccccc3oc2=O)c1	-2.3%	7.1%	?	20.7%	2.1%
Cc1nc(-c2ccccc2)sc1CCNS(=O)(=O)c1ccc(Br)cc1	·	3.7%	·	·	-0.2%
CN(C)c1ccc(/C=C/c2nc3ccccc3c(=O)[nH]2)cc1	?	5.8%	-15.4%	?	-0.1%
CCCC1(c2ccccc2)NC(=O)N(CC(=O)c2[nH]c(C)c(C(=O)OCC)c2C)C1=O (centres undefined)	0.5%	-16.5%	·	7.7%	8.9%
CN(C)S(=O)(=O)c1ccc(C(=O)NCCSc2ccc(Br)cc2)cc1	0.5%	?	20.6µM*	-1.1%	5.3%
Cc1ccc(N(Cc2ccccc2)C(=O)c2ccc(C)c(S(=O)(=O)N3CCOCC3)c2)cc1	2.1%	-18.3%	14.6µM*	-7.4%	1.3%
O=C(CN1C(=O)CCc2cc(S(=O)(=O)N3CCOCC3)ccc21)NCc1ccc(F)cc1	·	2.1%	·	·	-0.3%
Cc1ccc(N2CC(C(=O)Nc3cccc(S(=O)(=O)N4CCOCC4)c3)CC2=O)cc1 (centres undefined)	·	·	·	·	-1.1%
COc1ccc(NS(=O)(=O)c2ccc3[nH]c4c(c3c2)CCCCC4)cc1	·	?	16.4µM*	·	-0.5%
Cc1cccc(C(=O)N2N=C(c3ccc(NS(C)(=O)=O)cc3)CC2c2cccs2)c1 (centres undefined)	-0.7%	-18.5%	23.1µM*	22.0%	2.9%
COc1ccc(NC(=O)c2ccc3c(c2)NC(=O)CS3)cc1S(=O)(=O)Nc1ccc(Br)cc1	-0.3%	2.3%	-29.8%	16.0%	-0.6%
O=C(Nc1nnc(C2CC2)o1)c1ccc(S(=O)(=O)N2CCCc3ccccc32)cc1	-2.8%	-18.4%	10.3µM*	0.3%	-1.8%
CCC(=O)N1CCc2cc(S(=O)(=O)NCCC(=O)NCc3ccc(C)cc3)ccc21	·	-0.2%	?	·	4.0%
Cc1ccc(S(=O)(=O)NC(C(=O)Oc2ccc3ccc(=O)oc3c2)c2ccccc2)cc1 (centres undefined)	?	-7.0%	9.4%	?	0.2%
Cc1nccn1-c1cc(C(C)(C)C)nc2c(-c3ccccc3)cnn12	8.8%	-0.2%	2.3%	16.2%	2.4%
CCn1cc2nc(SCc3ccc(C)cc3)n(CCc3ccccc3)c(=O)c2n1	·	?	20.6µM*	·	-0.5%
Cn1cc(C=O)c2cc(F)ccc21	3.1%	-0.5%	12.2%	-2.8%	0.2%
CC(C)(C)c1ccc(-n2ncc3c2CCCC3NC(=O)CN2CCOC2=O)cc1 (centres undefined)	-2.5%	-7.3%	?	-1.7%	-0.2%
O=C(/C=C/c1cccs1)c1cc(Cl)ccc1O	-5.7%	-4.8%	10.9%	-20.4%	14.1µM*
Cc1ccc(NS(=O)(=O)c2ccc3[nH]c(=O)[nH]c3c2)cc1C	·	-1.1%	-19.6%	·	·
N=c1c2c(ccn1Cc1ccccc1)Oc1ccc3ccccc3c1C2c1ccccc1 (centres undefined)	·	11.6µM*	5.17µM*	·	·

Screening results: PubChem BioAssay, National Center for Advancing Translational Sciences (NCATS)
